Data: PubChem BioAssay (Tox21)
Values joined by “and” are separate entries in the source; they are usually repeats but may differ in a detail not shown here. Equal values may be shown once. Inconclusive results are not listed. A call without a number means that no potency is given here. Active and inactive are the calls of the source. The call rests on the fitted dose curve; in most records, active means well fitted cell-killing curve with a large enough effect in the repeat runs; inconclusive means weak or mixed curves, or effect the other way; inactive means flat fitted curve, though single readings scatter.

assay: qHTS assay to identify small molecule agonists of the constitutive androstane receptor (CAR) signaling pathway - cell viability counter screen (AID 1224836); conditions: HepG2-CYP2B6-hCAR viability, CellTiter-Fluor, 23 h, PK11195 added to every well; series mostly up to 92.4 µM
Procedure, shortened: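 Counter screen multiplexed with the CAR reporter readout: HepG2 cells co-transfected with hCAR and the CYP2B6-2.2kb construct receive a 15-concentration compound series and 0.75 uM PK11195 (final), then CellTiter-Fluor fluorescence is read after 23 h.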
Further: nearly all actives have a fitted effect of over 45% in size.
Potency means the concentration at half of the fitted maximal effect.

SMILES | Potency
CCOCn1c(-c2ccc(Cl)cc2)c(C#N)c(Br)c1C(F)(F)F | 4.33 µM (active)
N#CNC#N | inactive
CCCCCCCCCCCCCN1CC(C)OC(C)C1 (centres undefined) | inactive
C[C@H]1CC[C@@H]2[C@@H](C)[C@H]3[C@H](C[C@H]4[C@@H]5CC=C6CC(O[C@@H]7O[C@H](CO)[C@H](O)[C@H](O[C@@H]8O[C@H](CO)[C@@H](O)[C@H](O)[C@H]8O)[C@H]7O[C@H]7O[C@@H](C)[C@H](O)[C@@H](O)[C@H]7O)CC[C@]6(C)[C@H]5CC[C@]34C)N2C1 (some centres undefined) | 22.4 µM (active)
Clc1ccc(CCC(Cn2ccnc2)Sc2c(Cl)cccc2Cl)cc1 (centres undefined) | inactive
Nc1ccccc1C(=O)Oc1ccc2ccccc2c1 | inactive
BrC(Br)Br | inactive
CC(C)[C@H](C(=O)OC(C#N)c1cccc(Oc2ccccc2)c1)c1ccc(OC(F)F)cc1 (some centres undefined) | inactive
C[C@@H]1O[C@@H](O[C@H]2C[C@@H](O)[C@]3(CO)[C@H]4[C@H](O)C[C@]5(C)[C@@H](C6=CC(=O)OC6)CC[C@]5(O)[C@@H]4CC[C@]3(O)C2)[C@H](O)[C@H](O)[C@H]1O | 231 nM (active) and 266 nM (active)
CC(C)(C)OO | inactive
O=C1NCN(c2ccccc2)C12CCN(CC1COc3ccccc3O1)CC2 (centres undefined) | inactive
ClC(Cl)=C(c1ccc(Cl)cc1)c1ccc(Cl)cc1 | inactive
CC(=O)Nc1ccc2c(c1)Cc1ccccc1-2 | inactive
ClC1=C(Cl)C2(Cl)C3C(Cl)C=CC3C1(Cl)C2(Cl)Cl (centres undefined) | inactive
CC(C)CCCCCOC(=O)c1ccccc1C(=O)OCCCCCC(C)C | inactive
c1ccc2c(c1)[nH]c1cnccc12 | inactive
Cc1ccc(OP(=O)(Oc2ccccc2)Oc2ccccc2)cc1 | inactive
Cc1c(Cl)c(=O)oc2cc(OP(=O)(OCCCl)OCCCl)ccc12 | inactive

SMILES | Potency
CCCN(CC)CC1COC2(CCC(C(C)(C)C)CC2)O1 (centres undefined) | inactive
FC(F)(F)c1cccc(C2=CCN(CCc3ccc4ccccc4c3)CC2)c1 | inactive
CCOC(=O)C1(c2ccccc2)CCN(CCC(C#N)(c2ccccc2)c2ccccc2)CC1 | inactive
N#CCCSCCC#N | inactive
OC(c1ccc(Cl)cc1)(c1ccc(Cl)cc1)C(Cl)(Cl)Cl | inactive
NNC(=O)c1ccccc1 | inactive
C[C@]12CC[C@H]3[C@@H](CCC4=CC(=O)CC[C@@]43C)[C@@H]1CC[C@@H]2O | inactive
CCCN(CCC)CCc1c[nH]c2ccccc12 | inactive
CCOC(=O)OC1=C(c2cc(C)ccc2C)C(=O)NC12CCC(OC)CC2 (centres undefined) | inactive
Fc1cccc(Cl)c1CCl | inactive
CCN | inactive
CC(C)OS(C)(=O)=O | inactive
Clc1ccc(-c2ccc(Cl)c(Cl)c2Cl)c(Cl)c1Cl | inactive
O=C(Nc1ccc2[nH]ccc2c1)c1cc2cc(F)ccc2n1Cc1cccc(F)c1 | inactive
COc1ccc(OC)c(CC(C)N)c1 (centres undefined) | inactive
O=C(O)COc1nc(Cl)c(Cl)cc1Cl | inactive
FC(Cl)(Cl)Cl | inactive

assay: qHTS assay to identify small molecule antagonists of the constitutive androstane receptor (CAR) signaling pathway - cell viability counter screen (AID 1224837); conditions: HepG2-CYP2B6-hCAR viability, CellTiter-Fluor, 23 h, co-treated with 50 nM CITCO; series mostly up to 92.4 µM
Procedure, shortened: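 Cytotoxicity counter-screen: CellTiter-Fluor fluorescence after 23 h compound exposure (15-point qHTS) in double-stable HepG2-CYP2B6-hCAR cells, with 50 nM CITCO added.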

SMILES | Potency
CCOCn1c(-c2ccc(Cl)cc2)c(C#N)c(Br)c1C(F)(F)F | 4.33 µM (active)
N#CNC#N | inactive
CCCCCCCCCCCCCN1CC(C)OC(C)C1 (centres undefined) | inactive
C[C@H]1CC[C@@H]2[C@@H](C)[C@H]3[C@H](C[C@H]4[C@@H]5CC=C6CC(O[C@@H]7O[C@H](CO)[C@H](O)[C@H](O[C@@H]8O[C@H](CO)[C@@H](O)[C@H](O)[C@H]8O)[C@H]7O[C@H]7O[C@@H](C)[C@H](O)[C@@H](O)[C@H]7O)CC[C@]6(C)[C@H]5CC[C@]34C)N2C1 (some centres undefined) | 22.4 µM (active)
Nc1ccccc1C(=O)Oc1ccc2ccccc2c1 | inactive
BrC(Br)Br | inactive
CC(C)[C@H](C(=O)OC(C#N)c1cccc(Oc2ccccc2)c1)c1ccc(OC(F)F)cc1 (some centres undefined) | inactive
CC(C)(C)OO | inactive
O=C1NCN(c2ccccc2)C12CCN(CC1COc3ccccc3O1)CC2 (centres undefined) | inactive
ClC(Cl)=C(c1ccc(Cl)cc1)c1ccc(Cl)cc1 | inactive
CC(=O)Nc1ccc2c(c1)Cc1ccccc1-2 | inactive
ClC1=C(Cl)C2(Cl)C3C(Cl)C=CC3C1(Cl)C2(Cl)Cl (centres undefined) | inactive
CC(C)CCCCCOC(=O)c1ccccc1C(=O)OCCCCCC(C)C | inactive
c1ccc2c(c1)[nH]c1cnccc12 | inactive
Cc1ccc(OP(=O)(Oc2ccccc2)Oc2ccccc2)cc1 | inactive
Cc1c(Cl)c(=O)oc2cc(OP(=O)(OCCCl)OCCCl)ccc12 | inactive
CCCN(CC)CC1COC2(CCC(C(C)(C)C)CC2)O1 (centres undefined) | inactive
FC(F)(F)c1cccc(C2=CCN(CCc3ccc4ccccc4c3)CC2)c1 | inactive
CCOC(=O)C1(c2ccccc2)CCN(CCC(C#N)(c2ccccc2)c2ccccc2)CC1 | inactive
N#CCCSCCC#N | inactive
OC(c1ccc(Cl)cc1)(c1ccc(Cl)cc1)C(Cl)(Cl)Cl | inactive
C[C@]12CC[C@H]3[C@@H](CCC4=CC(=O)CC[C@@]43C)[C@@H]1CC[C@@H]2O | inactive
CCCN(CCC)CCc1c[nH]c2ccccc12 | inactive
Fc1cccc(Cl)c1CCl | inactive
CCN | inactive
Clc1ccc(-c2ccc(Cl)c(Cl)c2Cl)c(Cl)c1Cl | inactive
O=C(Nc1ccc2[nH]ccc2c1)c1cc2cc(F)ccc2n1Cc1cccc(F)c1 | 61.1 µM (active)
O=C(O)COc1nc(Cl)c(Cl)cc1Cl | inactive
FC(Cl)(Cl)Cl | inactive
